Compounds with a hit are over-represented: about 22% of the library has one in this group of screens.
F-actin modifier: cytoskeleton assembly modification; HUVEC TNFa F-actin phalloidin imaging, high content; inhibition, % at 2 µM; AID 836; 0.18% of 91,000 active;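 active = inhibition above the batch mean plus 3 SD and confirmed as a hit by visual image inspection, cut at about 30% in these data, passing the limit was not always enough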
CYP2C19 activ: cytochrome P450 2C19 (human) activation; recombinant CYP2C19, luciferin-H EGE luminescence; stronger effect = higher value; 0 = fully inhibited enzyme, 1 = untreated enzyme; activation factor at 5 µM; 96,000 tested, under 10 active; AID 1025;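 active = activation factor of at least 2 at 5 µM in the primary screen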
Target sequence (P33261 whole entry, looked up): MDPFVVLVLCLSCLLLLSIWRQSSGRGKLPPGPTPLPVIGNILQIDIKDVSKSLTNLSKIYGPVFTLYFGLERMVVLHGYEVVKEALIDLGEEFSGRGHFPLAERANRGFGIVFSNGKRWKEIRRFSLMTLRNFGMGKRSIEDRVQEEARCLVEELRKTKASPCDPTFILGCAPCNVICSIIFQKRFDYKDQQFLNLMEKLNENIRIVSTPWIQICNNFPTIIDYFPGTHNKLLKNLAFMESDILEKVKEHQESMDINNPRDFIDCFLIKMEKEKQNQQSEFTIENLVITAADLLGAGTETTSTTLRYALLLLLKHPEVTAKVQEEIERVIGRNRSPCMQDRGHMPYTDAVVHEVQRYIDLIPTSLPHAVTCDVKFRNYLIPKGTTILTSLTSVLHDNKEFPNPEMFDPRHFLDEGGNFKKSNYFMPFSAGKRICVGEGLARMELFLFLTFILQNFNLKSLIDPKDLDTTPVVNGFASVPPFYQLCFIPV
E-sel TNF inh: TNF alpha driven E-selectin expression inhibition; HUVEC TNFa-induced E-selectin immunofluorescence, high content; inhibition, % at 2 µM; 0.71% of 120,000 active;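 active = inhibition above the batch mean plus 3 SD, and confirmed as a hit on visual image review, cut at about 43% in these data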
CYP2C9 inhib: inhibitors of human CYP2C9. CYP2C9 Supersomes, luciferin-H conversion, luminescence. inhibition, % at 5 µM. 20% of 96,000 active. AID 777;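 active = blocking of liver enzyme CYP2C9 beyond about 50% at 5 µM, limit read from the data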
CYP2C19 inh: blocks human cytochrome P450 2C19; CYP2C19 Supersomes, luciferin-H EGE luminescence, 30 min; 21% of 96,000 active; P33261; inhibition, % at 5 µM;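 active = CYP2C19 inhibition above a set limit at 5 µM in the primary screen, cut at about 50% in these data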
CYP2C9 activ: CYP2C9 (human) activation | 1.4% of 96,000 active | recombinant CYP2C9, luciferin-H conversion, luminescence; stronger effect = higher value; factor 1 = untreated enzyme, 0 = blocked | activation factor at 5 µM | P11712;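 active = activation factor of 2 or more for CYP2C9 at a 5 µM dose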
Each line names hits and unclear results; the compound was inactive in the other large screens.

CCOC(=O)c1cc(-c2cc3ccccc3o2)n[nH]1	none (no result: F-actin modifier, E-sel TNF inh)
COCCn1c(C)cc(C(=O)COC(=O)c2ccc(NC(=O)CC#N)cc2)c1C	none
CNC(=O)CN1C(=O)c2cccc3cccc1c23	none
CCCOC(=O)c1c(NC(=O)CSc2nc(-c3ccco3)cc(C(F)(F)F)n2)sc(C(=O)OC)c1C	CYP2C9 inhib 69.5 (no result: E-sel TNF inh)
CSc1nccn1CC(=O)Nc1ccc(F)cc1	CYP2C19 inh 63 (no result: F-actin modifier, E-sel TNF inh)
CSc1ccc(CNc2ccccc2)cc1	CYP2C19 inh 92
COc1ccc(N2C(=O)CC2(/C=C/c2ccccc2OC)C(=O)NC2CCCC2)cc1 (stereo not given)	none (no result: CYP2C19 activ, CYP2C9 inhib, CYP2C19 inh, CYP2C9 activ)
O=C(c1ccco1)N1CCN(C(=O)C2CCN(S(=O)(=O)Cc3ccccc3)CC2)CC1	none
COc1ccc(NC(=O)CN(C)CC(=O)Nc2ccccc2SC)cc1	E-sel TNF inh 70 (no result: F-actin modifier, CYP2C19 activ, CYP2C9 inhib, CYP2C19 inh, CYP2C9 activ)
CCOC(=O)c1cnc(SCc2nc(N)nc(Nc3ccc(F)cc3)n2)nc1N	CYP2C9 inhib 66, CYP2C19 inh 72
Cc1c(/C=N/NC(=O)c2cccnc2)c2ccccn2c1C(=O)c1ccc(F)cc1	none (no result: F-actin modifier, CYP2C19 activ, CYP2C9 inhib, CYP2C19 inh, CYP2C9 activ)
O=C(/C=N/O)NCCN1CCCCC1	none (no result: E-sel TNF inh)
CC(C)c1nnc(-c2ccc(Cl)cc2)c(N(C)C)n1	none
CN(C)S(=O)(=O)Nc1ccc(NS(=O)(=O)N(C)C)c(S(=O)(=O)c2ccccc2)c1	none (no result: E-sel TNF inh)
O=C(OCc1ccc(Cl)cc1)c1ccccc1C(=O)c1ccccc1	CYP2C19 inh 72.1
COc1ccc(S(=O)(=O)N2CCN(S(=O)(=O)c3ccc4c(c3)OCCO4)CC2)cc1C	CYP2C9 inhib 86.7, CYP2C19 inh 98.9
CC(=O)c1ccc(NS(=O)(=O)c2ccc(CC(C)C)cc2)cc1	CYP2C9 inhib 86, CYP2C19 inh 67
O=C(Nc1nnc(-c2ccc3c(c2)CCCC3)o1)c1ccccc1	none (no result: E-sel TNF inh)
O=S(=O)(NCc1cccnc1)c1cccc2cccnc12	none
Cc1ccc(C(=O)OC/C(O)=C(\C#N)c2nc3ccccc3[nH]2)cc1S(=O)(=O)N1CCOCC1	none (no result: F-actin modifier, CYP2C19 activ, CYP2C9 inhib, CYP2C19 inh, CYP2C9 activ)
CCOC(=O)CSc1ccc(S(=O)(=O)N2CCCCC2)cc1[N+](=O)[O-]	none (no result: F-actin modifier, CYP2C19 activ, CYP2C9 inhib, CYP2C19 inh, CYP2C9 activ)
COc1ccc(/C=N/NC(=O)c2cc(O)c(O)c(O)c2)cc1Cn1cc([N+](=O)[O-])cn1	none (no result: F-actin modifier, CYP2C19 activ, CYP2C9 inhib, CYP2C19 inh, CYP2C9 activ)
CC1CCCCN1c1ncnc2ccccc12 (stereo not given)	none
Cc1ccc(S(=O)(=O)N2CCCCC2)cc1NC(=O)CSc1nnc(N)s1	none (no result: F-actin modifier, CYP2C19 activ, CYP2C9 inhib, CYP2C19 inh, CYP2C9 activ)
CCC(C)(C)NC(=O)C(c1cccn1C)N(C(=O)Cn1nnc2ccccc21)c1ccc(OC)cc1OC (stereo not given)	none (no result: CYP2C19 activ, CYP2C9 inhib, CYP2C19 inh, CYP2C9 activ)
Cc1ccc(CNC(=O)C(=O)NCC2CCCO2)cc1 (stereo not given)	none (no result: CYP2C19 activ, CYP2C9 inhib, CYP2C19 inh, CYP2C9 activ)
O=C(CN1CCN(C(=O)c2ccco2)CC1)Nc1cc(Cl)ccc1Cl	none
Cc1ccc(N(CN2C(=O)C3CC=CCC3C2=O)C(=O)c2ccco2)cc1Cl (stereo not given)	CYP2C9 inhib 61
CN(Cc1cc2ccccc2[nH]c1=O)C(=O)C1CCCCC1	none (no result: E-sel TNF inh)
CC(C)CCNC(=O)C(=O)NC1CCCC1	none (no result: F-actin modifier, CYP2C19 activ, CYP2C9 inhib, CYP2C19 inh, CYP2C9 activ)
C=CCN1/C(=C(\C#N)C2=NS(=O)(=O)c3ccccc32)N(C)c2ccccc21	CYP2C19 inh 55
Cc1nn(Cc2cccc(F)c2)c(C)c1NC(=O)c1ccc(COc2ccccc2Cl)cc1	CYP2C9 inhib 65
CCOC(=O)N1CCC(NC(=O)CCc2nc(-c3ccccc3F)no2)CC1	CYP2C9 inhib 59, CYP2C19 inh 60 (no result: E-sel TNF inh)
O=C(c1cccc(F)c1)N1CCN(C(=O)c2nn3cccnc3c2Cl)CC1	CYP2C19 inh 58.5 (no result: F-actin modifier)
COc1ccc(CCNC(=O)c2nnc(Cc3ccc(Cl)cc3)o2)cc1OC	none (no result: E-sel TNF inh)
COc1cccc(-c2cnc(NCc3cc(Cl)ccc3O)n2C)c1	E-sel TNF inh 60, CYP2C9 inhib 98, CYP2C19 inh 99
CC(=O)C1=C(O)C(=O)N(CCc2c[nH]c3ccccc23)C1c1ccc(O)cc1 (stereo not given)	CYP2C9 inhib 53 (no result: E-sel TNF inh)
CC(=O)Nc1cccc(OCC(=O)NS(=O)(=O)c2ccc(Cl)cc2)c1	none
O=C(NC1CCCCC1)C(c1ccc(O)cc1)N(CC1CCCO1)C(=O)C1COc2ccccc2O1 (stereo not given)	CYP2C9 inhib 69, CYP2C19 inh 70
Cc1cc(C)c(C#N)c(SC2CCCCC2=O)n1 (stereo not given)	CYP2C19 inh 61.1
Cc1sc(NC(=O)c2ccco2)c(CN2CCN(c3ccc(F)cc3)CC2)c1C	CYP2C19 inh 54.7
Cc1cccc(N2CCN(S(=O)(=O)c3c(C)[nH]c(=O)[nH]c3=O)CC2)c1C	CYP2C19 inh 50 (no result: F-actin modifier)
CSc1ncc(C(C)=O)c(C)n1	none (no result: F-actin modifier, CYP2C19 activ, CYP2C9 inhib, CYP2C19 inh, CYP2C9 activ)
CC(C)NC(=O)c1ccccc1-c1nc(-c2ccccc2Cl)no1	CYP2C9 inhib 79
CCn1c(C2CCN(S(=O)(=O)c3ccc(OC)cc3)CC2)n[nH]c1=S	none (no result: F-actin modifier, CYP2C19 activ, CYP2C9 inhib, CYP2C19 inh, CYP2C9 activ)
CCC1CCCCN1c1nc(-c2cccc(OC)c2O)nc2ccccc12 (stereo not given)	CYP2C9 inhib 83 (no result: F-actin modifier)
COc1ccc2cc(CCNC(=O)c3ccc4c(c3)OCO4)c(=O)[nH]c2c1	CYP2C9 inhib 81.5 (no result: F-actin modifier)
CCOC(=O)c1cc(-c2nnc(-c3ccc(Oc4ccccc4)cc3)o2)c(C)nc1C	CYP2C9 inhib 63 (no result: E-sel TNF inh)
Cc1cc(NC(=O)CCC(=O)N(Cc2ccccc2)C2(C(=O)NC3CCCCC3)CCCC2)no1	none (no result: F-actin modifier, CYP2C19 activ, CYP2C9 inhib, CYP2C19 inh, CYP2C9 activ)
O=C(CCN1C(=O)COc2ccccc21)NCc1ccco1	CYP2C19 inh 93.7 (no result: F-actin modifier)
CCCn1c(SCC(=O)N2CC(=O)Nc3ccccc32)nc2ccccc21	none (no result: F-actin modifier, CYP2C19 activ, CYP2C9 inhib, CYP2C19 inh, CYP2C9 activ)
O=C(c1cccnc1)N1CCN(C(=O)c2ccccc2F)CC1	CYP2C9 inhib 65.4, CYP2C19 inh 51.4
CCCCCCC(=O)Nc1nc(C)c(-c2csc(Nc3ccccc3OC)n2)s1	none
Cc1occc1C(=O)NCCCCc1ccccc1	none
CN1CCC(N(C)C(=S)NC(=O)C23CC4CC(CC(C4)C2)C3)CC1	E-sel TNF inh 78.7 (no result: F-actin modifier, CYP2C19 activ, CYP2C9 inhib, CYP2C19 inh, CYP2C9 activ)
Brc1cccc(-c2nnc3n2CCCCC3)c1	CYP2C19 inh 53
C=CCn1c(CCC(=O)O)ccc1-c1ccccc1	CYP2C9 inhib 70
